A selection: hits, their analogues and other compounds. The true share with any hit is near 6.1%.
ATXN viability – viability counter-screen for ATXN expression inhibitors; S2 cells (HEK-293 line with an ATXN2-luciferase reporter) viability, CellTiter-Fluor protease fluorescence, 24 h; Potency, µM (top dose mostly 56.7 µM), most hits filed as cytotoxic; hit rate 0.49% among 400,000; AID 651635; further: nearly all actives have a fitted effect of over 40% in size
RORg inh – blocks mouse ROR gamma transcriptional activity; Drosophila S2 Gal4-RORgamma UAS-luciferase reporter, 20 h; Potency, µM (highest dose often 53.6 µM), without a hit: top-dose activity change, negative = inhibition, hits mostly inhibitors; P51450; hit rate 5.4% among 310,000; further: on the % scale 0 is the no-effect control and ±100 the full control effect; nearly all actives have a fitted effect of over 60% in size
Target sequence (P51450 whole entry, looked up, the tested form may be a part): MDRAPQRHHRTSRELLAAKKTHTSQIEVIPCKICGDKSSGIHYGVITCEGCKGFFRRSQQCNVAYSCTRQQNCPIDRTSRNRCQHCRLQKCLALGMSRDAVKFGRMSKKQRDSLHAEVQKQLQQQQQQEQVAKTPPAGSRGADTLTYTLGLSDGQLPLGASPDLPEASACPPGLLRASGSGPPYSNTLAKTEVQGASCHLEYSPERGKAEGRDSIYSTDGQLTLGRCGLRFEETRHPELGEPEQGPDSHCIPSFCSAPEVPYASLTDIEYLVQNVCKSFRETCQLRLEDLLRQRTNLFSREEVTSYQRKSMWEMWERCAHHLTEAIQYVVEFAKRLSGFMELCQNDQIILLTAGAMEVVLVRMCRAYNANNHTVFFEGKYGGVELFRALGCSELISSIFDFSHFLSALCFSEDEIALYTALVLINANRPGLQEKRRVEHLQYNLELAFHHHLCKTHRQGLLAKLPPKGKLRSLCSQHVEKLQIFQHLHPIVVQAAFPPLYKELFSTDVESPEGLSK
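Luciferase reporter read in Schneider cells carrying Gal4-RORγ (mouse) and UAS-Photinus luciferase; cells given compound 1 h before 700 uM copper sulfate induction, then incubated 20 h at ambient temperature.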
HepG2 tox-1 – kills HepG2 cells in TGF-b inhibitor counter-screen; Potency, µM (doses to about 46.1 µM), inactives show at the top dose activity change, negative = cytotoxicity, actives largely listed as cytotoxic; HepG2 CAGA-GFP viability, ATP luminescence, 18 h; hit rate 0.76% among 410,000
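CellTiter-Glo luminescence gave cytotoxicity after 18 hours at 37 degrees C. The cells were HepG2 CAGA-GFP in 1% FBS DMEM, stimulated with 500 pg/mL TGF-beta after compound addition. %Activity was normalised to no-cell wells (complete cell-killing) and DMSO (no toxicity), and curves were fitted and classified.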
ATXN2 expr inh – inhibitors of ATXN2 expression; HEK-293 ATXN2-luciferase reporter, luminescence, 24 h; Potency, µM (top dose mostly 57 µM), for inactives: at the top dose activity change, negative = inhibition, actives largely listed as inhibitors; hit rate 0.72% among 360,000; AID 1745845; further: on the % scale 0 is the no-effect control and ±100 the full control effect; nearly all actives have a fitted effect of over 55% in size
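ATXN2-luciferase reporter cells (luciferase flanked by upstream and downstream ATXN2 gene portions) were treated 24 h at 37 °C with compounds at up to 57 uM. SteadyGlo luminescence gave expression; GF-AFC fluorescence gave viability.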
Gal4-VP16 FLuc – Gal4-VP16 reporter inhibition counter-screen; Drosophila S2 Gal4-VP16 UAS-luciferase, luminescence, 20 h; Potency, µM (doses to about 53.6 µM), for the others: at the top dose activity, negative = inhibition, actives largely listed as inhibitors; hit rate 3.5% among 310,000; AID 2546;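 further: Gal4-VP16 expression switched on by copper sulfate through the metallothionein promoter; on the % scale 0 is the no-effect control and ±100 the full control effect; nearly all actives have a fitted effect of over 50% in size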
TGFb inhibitor – blocks TGF-b signaling | hit rate 1.2% among 410,000 | HepG2 CAGA-GFP TGF-b/SMAD3 reporter, GFP fluorescence, 18 h; TGF-beta stimulated, 500 pg/mL final | Potency, µM (series often up to 46.1 µM), for inactives: at the top dose activity, negative = inhibition, most hits filed as inhibitors; further: on the % scale 0 is the no-effect control and ±100 the full control effect; nearly all actives have a fitted effect of over 65% in size
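Inhibition of TGF-beta-driven CAGA-GFP reporter expression in HEPG2 cells is measured by cellular GFP fluorescence after 18 h stimulation with 500 pg/mL recombinant TGF-beta in 1% FBS medium at 37 degrees C.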
TGFb confirm – confirmation of TGF-b signaling inhibitors in HepG2 reporter cells; shares compounds with TGFb inhibitor; HepG2 CAGA-GFP TGF-b reporter, GFP fluorescence, 18 h; cells stimulated with TGF-beta, 500 pg/mL; Potency, µM (highest dose often 46.1 µM), for inactives: at the top dose activity, negative = inhibition, hits mostly inhibitors; hit rate 63% among 1,600; AID 720534; further: on the % scale 0 is the no-effect control and ±100 the full control effect; nearly all actives have a fitted effect of over 65% in size
HepG2 tox-2 – HepG2 cytotoxicity, TGF-b inhibitor counterscreen; shares compounds with TGFb inhibitor; HepG2 CAGA-GFP viability, ATP luminescence, 18 h; cells stimulated with TGF-beta, 500 pg/mL; Potency, µM (top dose mostly 46.1 µM), without a hit: at the highest dose activity, negative = cytotoxicity, actives largely listed as inhibitors; hit rate 27% among 1,600; AID 720535; further: on the % scale 0 is the no-effect control and ±100 the full control effect; nearly all actives have a fitted effect of over 70% in size
TGFb CCL64 inh – orthogonal confirmation of TGF-b inhibitors in CCL64 cells. CCL64 CAGA-GFP reporter, TGF-b stimulated, GFP fluorescence, 18 h. hit rate 41% among 1,600. shares compounds with TGFb inhibitor. Potency, µM (top dose mostly 46.1 µM), inactives show at the highest dose activity, negative = inhibition, usual class: inhibitors; further: nearly all actives have a fitted effect of over 65% in size
COP TGFb inh – TGF-b inhibition validated with COP promoter. shares compounds with TGFb inhibitor. HepG2 COP-GFP TGF-b reporter, GFP fluorescence, 18 h; cells stimulated by added recombinant TGF-beta. Potency, µM (top dose mostly 46.1 µM), for inactives: at the top dose activity, negative = inhibition, hits mostly inhibitors. hit rate 3% among 1,600. AID 720537; further: nearly all actives have a fitted effect of over 70% in size
* = called active by the depositor; i = inactive; u = inconclusive; x = no result shown; [ ] = another dose, or the depositor's remark. The call rests on the fitted dose curve; in most records, active means well fitted curve in the direction sought with a large enough effect; inconclusive means small, poorly fitted or top-dose-only effect, or another doubt; inactive means no such curve, though single readings can be large; an effect the other way counts as inactive or inconclusive. Potency means the concentration at half of the fitted maximal effect.

SMILES	ATXN viability	RORg inh	HepG2 tox-1	ATXN2 expr inh	Gal4-VP16 FLuc	TGFb inhibitor	TGFb confirm	HepG2 tox-2	TGFb CCL64 inh	COP TGFb inh
Cc1ccccc1NC(=O)C(=O)NCCc1ccccc1	i	40%	16%	1%	-2%	9%	x	x	x	x
O=C(/C=C/c1ccccc1)CCN1CCOCC1	u	x	10µM*	u	x	7.1µM*	2.6µM*	7.3µM*	10µM*	u
O=C(/C=C/c1ccc(Cl)cc1)c1ccc([N+](=O)[O-])o1	11µM*	x	-57%	u	x	3.5µM*	2.9µM*	7.3µM*	2.1µM*	6%
Cc1cc(-c2ccc(CC(=O)Nc3ccc(-c4cccnc4)cc3)cc2)ccn1	x	x	x	-6%	x	x	x	x	x	x
Cc1cnc(NS(=O)(=O)c2ccc(N)cc2)nc1	i	x	x	-3%	x	x	x	x	x	x
COc1ccccc1CNC(=O)C(Cc1c[nH]c2ccccc12)NC(=O)OCc1ccccc1 (stereo not given)	u	34%	-10%	-3%	-17%	11µM*	u	u	u	25%
CC(C)c1nn2c(=O)cc(COC(=O)c3ccco3)nc2s1	i	x	-1%	14%	x	-8%	x	x	x	x
CC[C@]12c3[nH]c4cc(-c5ccco5)ccc4c3CCN1C(=O)[C@@H](CC(=O)NC/C=C(\C)CCC=C(C)C)C[C@@H]2C(=O)N1CCN(C(=O)c2ccco2)CC1	i	x	-20%	u	x	10µM*	10µM*	-13%	13µM*	2%
Cn1c2ccccc2c2nnc(NN)nc21	x	-13%	80%	-13%	0%	2%	x	x	x	x
COc1ccc(-n2nc(C)c3c(C(F)(F)F)cc(-c4cccnc4)nc32)cc1	x	x	1%	x	x	-25%	x	x	x	x
CCN(C[C@H]1N[C@@](Cc2ccccc2)(C(=O)OC)[C@H]2C(=O)N(Cc3ccccc3)C(=O)[C@@H]12)C(=O)Nc1ccc(C)cc1	u	x	-13%	-9%	x	u	15µM*	-14%	u	13%
Cc1cccc(CN2CCCC(C(=O)c3ccc4c5c(cccc35)CC4)C2)n1 (stereo not given)	i	4µM*	-60%	-35%	13µM*	10µM*	u	u	u	60%
CO[C@@H]1COC(=O)[C@@H](C)COC(=O)[C@@H](C)NC(=O)C/C=C\[C@@H]1C	x	-20%[10 µM]	x	x	4%[10 µM]	x	x	x	x	x
CC[C@]12c3[nH]c4ccc(Cl)cc4c3CCN1C(=O)[C@@H](CC(=O)NC/C=C(\C)CCC=C(C)C)C[C@@H]2C(=O)N1CCN(C(=O)C2CC2)CC1	x	x	-68%	u	x	10µM*	u	u	21µM*	66%
COCCNc1nc(NCc2cccs2)nc2ccsc12	i	x	-12%	-7%	x	13µM*	6.5µM*	u	u	42%
COC(=O)c1c(NC(=O)C2c3ccccc3Oc3ccccc32)sc2c1CCC(C(C)(C)C)C2 (stereo not given)	i	x	0%	4%	x	-9%	x	x	x	x
O=C(C1CCC(CNS(=O)(=O)c2cccc3nsnc23)CC1)N1CC=C(c2ccccc2)CC1 (stereo not given)	i	-17%	-52%	u	-12%	8.9µM*	u	u	u	12%
CC(C)C[C@H](NC(=O)c1nc[nH]c1C(=O)N1CCN(c2ccccc2)CC1)C(=O)OC(C)(C)C	i	13µM*	-32%	58%	u	u	-8%	-3%	-24%	5%
C[C@@H]1C(=O)O[C@H]2CC34[C@H]5C[C@@H](C(C)(C)C)C36[C@H](OC(=O)[C@@H]6O)O[C@@]4(C(=O)O5)[C@]21O (stereo not given in full)	x	x	x	0%	x	x	x	x	x	x
O=C(Nc1nccs1)c1ccc(N2C(=O)C3CCCCC3C2=O)cc1 (stereo not given)	i	-24%	-1%	-3%	3%	u	x	x	x	x
O=C(/C=C\c1ccccc1[N+](=O)[O-])Nc1ccccc1	i	39%	-17%	1%	22%	-8%	x	x	x	x
CCN1C(=O)[C@H]2[C@H]3[C@H](O)[C@H](O)C/C(=N/OCc4ccccc4)[C@H]3CC[C@@H]2C1=O	x	-5%[10 µM]	x	x	-9%[10 µM]	x	x	x	x	x
N#C/C(=N\Nc1ccc(Cl)c(Cl)c1)C(=O)C1CC1	x	u	-29%	-19%	u	7.1µM*	2.3µM*	6.5µM*	6.5µM*	64%
CNc1c2cccc(C)c2nc2c(C(=O)NCCN(C)C)cccc12	x	x	-7%	u	x	1.1µM*	0.58µM*	0.52µM*	1.3µM*	69%
CCCCCCCCCCCCCCCC(=O)OCC(COP(=O)(O)OCC[N+](C)(C)C)OC(=O)CCCCCCCCCCCCCCC (stereo not given)	x	-2%	x	x	8%	x	x	x	x	x
CSc1ccc(CCNC(=O)c2sc3ncccc3c2-n2cccc2)cc1	u	x	-35%	u	x	u	x	x	x	x
c1ccc(-c2csc3ncnc(NCC4COc5ccccc5O4)c23)cc1 (stereo not given)	u	7.1µM*	-17%	u	0.89µM*	3.5µM*	2.6µM*	u	15µM*	19%
O=C(Cn1cccn1)N1CCOc2c(cc(-c3ncc(C(F)(F)F)cc3Cl)cc2OCC2CCCO2)C1 (stereo not given)	i	x	x	x	x	x	x	x	x	x
O=C(CCCCCn1c(=O)[nH]c2ccccc2c1=O)N1CCN(c2ccc(Cl)cc2)CC1	x	x	-13%	x	x	-8%	x	x	x	x
C(=C\c1ccccc1)/CN1CCN(C(c2ccnc3ccccc23)c2nnnn2C2CCCCC2)CC1 (stereo not given)	u	x	-1%	u	x	11µM*	18µM*	u	18µM*	46%

Screening data as filed in PubChem.
